# Results: PubChem BioAssay
# Active and inactive are the calls of the source. Unless noted, no rule for the calls is given here.
# Columns and labels:
# [1] = HepG2 liver cancer cell viability effects, profiling panel, resazurin fluorescence, 24 h, PK04 Diversity Set (AID 1172); conditions: higher = more signal
# [2] = basal S. cerevisiae growth modulation, no modifier, primary screen, OD600, strain BY4716, 24 h, basal condition (AID 1173); conditions: OD600, 24 h, higher = more signal, called active from +8 up or from −8 down
# [3] = MM1S myeloma cell viability, profiling panel, resazurin fluorescence, basal, 24 h, PK04 Diversity Set (AID 1174); conditions: higher = more signal, called active from +8 up or from −8 down;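 also: MM1S multiple myeloma cell line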
# [4] = molecular target: Dihydroorotate dehydrogenase (quinone), mitochondrial (Plasmodium falciparum (isolate 3D7)) (UniProt Q08210); assay: PfDHODH enzyme inhibitors, primary screen, biochemical, C-terminal His tag, absorbance 600 nm (AID 1175); conditions: DCIP absorbance 600 nm, higher = more signal, called active from +8 up or from −8 down;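 also: recombinant parasite enzyme with a five histidine tag at its C terminus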
# [5] = P. aeruginosa biofilm formation inhibitors, primary screen, strain PAO1, LB-PBS medium, absorbance 600 nm (AID 1176); conditions: P. aeruginosa PAO1 growth/biofilm, A600, 12 h; higher = more signal
# [6] = S. cerevisiae RM11-1a growth modifiers, primary screen, strain RM11-1a, OD600, basal, 24 h (AID 1177); conditions: OD600, 24 h, higher = more signal, called active from +8 up or from −8 down;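 also: cultures grown under basal conditions with no added stressor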
# [7] = E. coli acrAB mutant growth effects, primary screen, E. coli filamentation inducers, strain DRC39, OD650, 24 h (AID 1178); conditions: higher = more signal, called active from +8 up or from −8 down;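 also: growth measured as culture turbidity by optical density at 650 nm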
# [8] = E. coli acrAB mutant growth effects, primary screen, E. coli filamentation inducers, strain DRC39, OD650, 48 h (AID 1179);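 also: screen aims at cell division blockers that make cells filament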; conditions: E. coli DRC39 delta-acrAB growth, higher = more signal, called active from +8 up or from −8 down
# [9] = RPMI8226 myeloma cell viability, profiling panel, resazurin fluorescence, basal, 24 h, PK04 Diversity Set (AID 1180); conditions: higher = more signal;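 also: RPMI8826 multiple myeloma cell line at 5000 cells per well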
# [10] = molecular target: E3 ubiquitin-protein ligase XIAP (Homo sapiens) (UniProt P98170); assay: XIAP binders, primary screen, biophysical, small-molecule microarray, fluorescence 635 nm (AID 1181); conditions: small-molecule microarray binding, higher = more signal;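 also: score merges 667 nm emission and signal to noise over triplicate slides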
# [11] = tested on: XIP peptide (Xip251-270) binding; assay: small-molecule binders of XIP peptide, primary screen, biochemical, small-molecule microarray, fluorescence 635/667 nm, 0.1 µg/mL protein (AID 1182); conditions: fluorescent protein binding, 635 nm, higher = more signal, called active from +8 up or from −8 down
# XIP peptide (Xip251-270) = assay: small-molecule binders of XIP peptide, primary screen, biochemical, small-molecule microarray, fluorescence 635/667 nm, 0.5 µg/mL protein (AID 1183); conditions: small-molecule microarray binding, fluorescence 635 nm; higher = more signal
# [12] = Plasmodium falciparum growth inhibition, primary screen, strain 3D7, DAPI fluorescence, 100 nL (AID 1184);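 also: parasites grown inside human red blood cells in medium with human serum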; conditions: P. falciparum 3D7 growth, 3 d, higher = more signal
# [13] = molecular target: Homeobox protein Hox-A13 (Mus musculus) (UniProt Q62424); assay: inhibitors of HoxA13-DNA binding, primary screen, biochemical, fluorescence polarization, labeled oligonucleotide (AID 1185); conditions: 15 min, higher = more signal, called active from +8 up or from −8 down
# [14] = inhibitors of hydroxyurea-induced Chk1 phosphorylation, primary screen, imaging, HeLa, phospho-Chk1 antibody, percent positive cells (AID 1186); conditions: hydroxyurea-induced phospho-Chk1 immunofluorescence imaging, higher = more signal
# [15] = inhibitors of hydroxyurea-induced Chk1 phosphorylation, primary screen, imaging, HeLa, phospho-Chk1 nuclear intensity (AID 1187); conditions: hydroxyurea-induced phospho-Chk1 immunofluorescence imaging, higher = more signal
# Chain of Homeobox protein Hox-A13 (Mus musculus) (Q62424 whole entry, looked up): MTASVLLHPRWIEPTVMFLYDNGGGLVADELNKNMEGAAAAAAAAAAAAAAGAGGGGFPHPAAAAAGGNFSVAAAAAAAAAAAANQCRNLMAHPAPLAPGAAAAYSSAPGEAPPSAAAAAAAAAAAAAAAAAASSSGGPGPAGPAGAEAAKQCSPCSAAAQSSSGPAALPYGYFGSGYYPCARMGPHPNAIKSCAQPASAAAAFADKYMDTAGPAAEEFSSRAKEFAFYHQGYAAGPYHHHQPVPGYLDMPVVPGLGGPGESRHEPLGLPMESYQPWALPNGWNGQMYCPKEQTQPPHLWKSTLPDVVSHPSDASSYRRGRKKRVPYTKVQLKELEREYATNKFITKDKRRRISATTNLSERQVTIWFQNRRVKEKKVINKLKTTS
# Chain of E3 ubiquitin-protein ligase XIAP (Homo sapiens) (P98170 whole entry, looked up): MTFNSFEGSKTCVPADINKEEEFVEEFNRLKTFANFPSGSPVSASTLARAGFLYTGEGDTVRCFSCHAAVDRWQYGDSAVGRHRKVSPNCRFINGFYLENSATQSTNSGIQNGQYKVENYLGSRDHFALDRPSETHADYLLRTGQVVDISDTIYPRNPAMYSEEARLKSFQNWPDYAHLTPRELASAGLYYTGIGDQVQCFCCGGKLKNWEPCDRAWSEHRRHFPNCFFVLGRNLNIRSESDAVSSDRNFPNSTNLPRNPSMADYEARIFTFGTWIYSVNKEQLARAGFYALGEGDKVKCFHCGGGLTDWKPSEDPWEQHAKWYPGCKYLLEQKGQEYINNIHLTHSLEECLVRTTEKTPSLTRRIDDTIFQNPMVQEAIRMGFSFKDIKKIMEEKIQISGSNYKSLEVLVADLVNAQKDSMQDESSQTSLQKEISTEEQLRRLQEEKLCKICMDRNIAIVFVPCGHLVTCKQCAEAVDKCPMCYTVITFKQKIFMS
# Chain of Dihydroorotate dehydrogenase (quinone), mitochondrial (Plasmodium falciparum (isolate 3D7)) (Q08210 whole entry, looked up): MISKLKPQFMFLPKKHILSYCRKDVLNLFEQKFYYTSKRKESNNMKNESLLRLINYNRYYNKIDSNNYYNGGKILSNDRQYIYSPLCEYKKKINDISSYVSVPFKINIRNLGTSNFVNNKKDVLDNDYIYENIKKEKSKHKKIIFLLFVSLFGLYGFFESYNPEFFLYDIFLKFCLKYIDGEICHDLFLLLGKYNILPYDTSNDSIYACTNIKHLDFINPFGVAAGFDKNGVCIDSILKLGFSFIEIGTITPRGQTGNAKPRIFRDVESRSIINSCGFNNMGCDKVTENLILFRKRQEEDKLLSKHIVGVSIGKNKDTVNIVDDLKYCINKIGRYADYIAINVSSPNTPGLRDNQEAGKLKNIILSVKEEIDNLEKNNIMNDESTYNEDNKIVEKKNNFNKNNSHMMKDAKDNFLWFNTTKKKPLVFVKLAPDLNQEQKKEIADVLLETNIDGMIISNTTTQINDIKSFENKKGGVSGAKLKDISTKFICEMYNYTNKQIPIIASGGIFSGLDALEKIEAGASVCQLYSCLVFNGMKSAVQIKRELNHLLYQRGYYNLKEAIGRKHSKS
smiles,measurement,setting,value
CN(C)CCCC[C@@H]1NC(=O)[C@@H]2C[C@H](C(=O)NCc3ccc(F)cc3)[C@H](c3ccc(O)cc3)N2C1=O,z-score,[1],-0.188
same,z-score,[2],0.444 (inactive)
same,z-score,[3],-0.0976 (inactive)
same,composite z-score,[4],-1.14 (inactive)
same,z-score,[5],0.559 (inactive)
same,z-score,[6],-0.605 (inactive)
same,z-score,[7],0.012 (inactive)
same,z-score,[8],0.0344 (inactive)
same,z-score,[9],-0.0587
same,composite z-score,[10],-0.0448
same,composite z-score,[11],-0.23 (inactive)
same,composite z-score,XIP peptide (Xip251-270),0.886
same,z-score,[12],-0.532
same,z-score,[13],-1.16 (inactive)
same,z-score,[14],0.336 (inactive)
same,z-score,[15],0.142 (inactive)
CCC(CC)C(O)C1C=CC2C(=O)N(C)C(=O)C2N1N1CCCCC1 (centres undefined),z-score,[1],-0.735
same,z-score,[2],-0.0172 (inactive)
same,z-score,[3],-1.21 (inactive)
same,composite z-score,[4],-1.17 (inactive)
same,z-score,[5],0.571 (inactive)
same,z-score,[6],-0.266 (inactive)
same,z-score,[7],-0.652 (inactive)
same,z-score,[8],-0.686 (inactive)
same,z-score,[9],-1.12
same,composite z-score,[10],0.167
same,composite z-score,[11],0.865 (inactive)
same,composite z-score,XIP peptide (Xip251-270),0.708
same,z-score,[12],0.907
same,z-score,[13],-6.35 (inactive)
same,z-score,[14],0.687 (inactive)
same,z-score,[15],0.562 (inactive)
CCCCC(O)C1C=CC2C(=O)NC(=O)C2N1Nc1ccccn1 (centres undefined),z-score,[1],-1.32
same,z-score,[2],0.932 (inactive)
same,z-score,[3],-1.09 (inactive)
same,composite z-score,[4],0.487 (inactive)
same,z-score,[5],0.695 (inactive)
same,z-score,[6],0.369 (inactive)
same,z-score,[7],-0.576 (inactive)
same,z-score,[8],-0.529 (inactive)
same,z-score,[9],-1.07
same,composite z-score,[10],0.117
same,composite z-score,[11],-0.634 (inactive)
same,composite z-score,XIP peptide (Xip251-270),0.146
same,z-score,[12],0.993
same,z-score,[13],-1.21 (inactive)
same,z-score,[14],0.846 (inactive)
same,z-score,[15],0.318 (inactive)
CN(C)C(=O)[C@@]1(CCS(=O)(=O)c2ccccc2)N=C(c2ccc(OCCCO)cc2)O[C@H]1c1ccccc1N=[N+]=[N-],z-score,[1],-0.679
same,z-score,[2],0.135 (inactive)
same,z-score,[3],-0.517 (inactive)
same,composite z-score,[4],-0.926 (inactive)
same,z-score,[5],-0.0558 (inactive)
same,z-score,[6],-0.241 (inactive)
same,z-score,[7],-0.068 (inactive)
same,z-score,[8],0.0077 (inactive)
same,z-score,[9],-1.68
same,composite z-score,[10],-0.0676
same,composite z-score,[11],0.266 (inactive)
same,composite z-score,XIP peptide (Xip251-270),0.723
same,z-score,[12],-2.56
same,z-score,[13],-5.61 (inactive)
same,z-score,[14],-0.268 (inactive)
same,z-score,[15],-0.701 (inactive)
COc1cc2c(cc1O)C(c1ccc(CN3CCCC3)cc1)N(Cc1cccc(OC(F)(F)F)c1)CC2 (centres undefined),z-score,[1],-2.98
same,z-score,[2],-16.5 (active)
same,z-score,[3],-9.24 (active)
same,composite z-score,[4],0.364 (inactive)
same,z-score,[5],-0.103 (inactive)
same,z-score,[6],-1.66 (inactive)
same,z-score,[7],-4.72 (inactive)
same,z-score,[8],-3.03 (inactive)
same,z-score,[9],-6.78
same,composite z-score,[10],0.0673
same,composite z-score,[11],-0.153 (inactive)
same,composite z-score,XIP peptide (Xip251-270),0.156
same,z-score,[12],-2.1
same,z-score,[13],-2.99 (inactive)
same,z-score,[14],0.0325 (inactive)
same,z-score,[15],0.348 (inactive)
CCCCCCCCCCC(O)C1C=CC2C(=O)N(C)C(=O)C2N1N1CCCCC1 (centres undefined),z-score,[1],-1.36
same,z-score,[2],0.447 (inactive)
same,z-score,[3],-1.35 (inactive)
same,composite z-score,[4],1.24 (inactive)
same,z-score,[5],0.944 (inactive)
same,z-score,[6],1.53 (inactive)
same,z-score,[7],-0.619 (inactive)
same,z-score,[8],-0.373 (inactive)
same,z-score,[9],-1.18
same,composite z-score,[10],0.0264
same,composite z-score,[11],0.0477 (inactive)
same,composite z-score,XIP peptide (Xip251-270),0.0634
same,z-score,[12],-0.152
same,z-score,[13],-4.08 (inactive)
same,z-score,[14],0.552 (inactive)
same,z-score,[15],0.303 (inactive)
COc1ccc([Si](C)(C)[C@@H]2[C@@H](CCO)O[C@]3(C(=O)N(Cc4ccccc4)c4ccc(N5C(=O)c6ccccc6Oc6ccccc65)cc43)[C@H]2C)cc1,z-score,[1],1.09
same,z-score,[2],1.84 (inactive)
same,z-score,[3],-1.3 (inactive)
same,composite z-score,[4],-0.641 (inactive)
same,z-score,[5],0.225 (inactive)
same,z-score,[6],3.88 (inactive)
same,z-score,[7],0.727 (inactive)
same,z-score,[8],0.435 (inactive)
same,z-score,[9],-1.81
same,composite z-score,[10],-0.157
same,composite z-score,[11],0.664 (inactive)
same,composite z-score,XIP peptide (Xip251-270),0.299
same,z-score,[12],-0.119
same,z-score,[13],-1.08 (inactive)
same,z-score,[14],-0.83 (inactive)
same,z-score,[15],-0.253 (inactive)
CCCCN1CC=CC23O[C@@H]4C=CCOC(=O)[C@@H]4[C@H]2C(=O)N(C(CO)C(C)C)[C@@H]3C1=O (some centres undefined),z-score,[1],-0.469
same,z-score,[2],0.303 (inactive)
same,z-score,[3],-0.908 (inactive)
same,composite z-score,[4],-0.221 (inactive)
same,z-score,[5],0.0405 (inactive)
same,z-score,[6],0.707 (inactive)
same,z-score,[7],-0.781 (inactive)
same,z-score,[8],-0.825 (inactive)
same,z-score,[9],-0.844
same,composite z-score,[10],-0.22
same,composite z-score,[11],-0.332 (inactive)
same,composite z-score,XIP peptide (Xip251-270),-0.186
same,z-score,[12],-0.156
same,z-score,[13],-5.09 (inactive)
same,z-score,[14],0.216 (inactive)
same,z-score,[15],0.118 (inactive)
O=C1c2ccccc2[C@](Cc2ccccc2I)(C(=O)O)[C@H](c2ccc(CO)cc2)N1Cc1ccccc1,z-score,[1],-0.52
same,z-score,[2],-1.72 (inactive)
same,z-score,[3],-0.427 (inactive)
same,composite z-score,[4],-5.63 (inactive)
same,z-score,[5],-0.121 (inactive)
same,z-score,[6],-2.09 (inactive)
same,z-score,[7],0.656 (inactive)
same,z-score,[8],1.39 (inactive)
same,z-score,[9],-0.831
same,composite z-score,[10],0.147
same,composite z-score,[11],0.947 (inactive)
same,composite z-score,XIP peptide (Xip251-270),0.754
same,z-score,[12],0.387
same,z-score,[13],-4.44 (inactive)
same,z-score,[14],-0.422 (inactive)
same,z-score,[15],-0.204 (inactive)
